Results published in PubChem BioAssay (NCATS).
“And” between values parts separate entries of the source, which are not always exact repeats. Equal entries are not always repeated. Records with an inconclusive call do not appear. The source made the active and inactive calls. Unless noted, the call rests on the fitted dose curve; in most records, active means well fitted curve in the direction sought with a large enough effect; inconclusive means small, poorly fitted or top-dose-only effect, or another doubt; inactive means no such curve, though single readings can be large; an effect the other way counts as inactive or inconclusive.

Legend:
[1] = Cell Viability - LYMP2-007 (AID 979);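 further: cells exposed to compound for 24 h before reading; 0% = DMSO only and the negative end = 92 µM tetraoctylammonium bromide; nearly all actives have a fitted effect of over 60% in size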
Procedure, shortened: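 Cells are seeded at 2500 per well and rested 5 hr. Compounds are then added over a concentration series for 24 hr at 37 C. CellTiter-Glo is added for 30 min at room temperature before luminescence reading.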

[2] = Cell Viability - LYMP2-008 (AID 980);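 further: cells exposed to compound for 24 h at 37 °C; on the % scale 0 is the no-effect control and ±100 the full control effect; nearly all actives have a fitted effect of over 60% in size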
Procedure, shortened: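 Cells seeded at 2500/well and rested 5 hr at 37 C; compounds added over a concentration range and incubated 24 hr at 37 C; CellTiter-Glo added, 30 min at room temperature; luminescence read and AC50 fitted with Hill model.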

[3] = Cell Viability - LYMP2-010 (AID 981);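 further: cells exposed to compound for 24 hours at 37 °C; on the % scale 0 is the no-effect control and ±100 the full control effect; nearly all actives have a fitted effect of over 55% in size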
Procedure, shortened: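 Steps: seed 2500 LYMP2-010 cells per well; incubate 5 hr at 37 C; add compound; incubate 24 hr at 37 C; add CellTiter-Glo, wait 30 min at room temperature; read luminescence. Concentration-response fitted to Hill equation for AC50.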

[4] = Cell Viability - LYMP2-012 (AID 982);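 further: cellular ATP by luciferase luminescence where a drop means cytotoxicity; cells exposed to compound for one day before reading; 0% = DMSO only and full loss = 92 µM tetraoctylammonium bromide; nearly all actives have a fitted effect of over 55% in size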
[5] = Cell Viability - LYMP2-014 (AID 983);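 further: cells exposed to compound for 24 h at 37 °C; plate controls were DMSO only for no effect and 92 µM tetraoctylammonium bromide for full effect; nearly all actives have a fitted effect of over 50% in size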
Procedure, shortened: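 Cells are plated at 2500/well and left 5 hr at 37 C. Compounds are added across a concentration range and incubated 24 hr at 37 C in complete medium. CellTiter-Glo is added, and luminescence is read after 30 min at room temperature.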

[6] = Cell Viability - LYMP2-018 (AID 985);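 further: compound exposure lasted 24 hr at 37 °C; plate controls were DMSO only for no effect and tetraoctylammonium bromide at 92 µM for full effect; nearly all actives have a fitted effect of over 50% in size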
Procedure, shortened: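 Seed 2500 lymphoblastoid cells per well, incubate 5 hr at 37 C, add compound and incubate 24 hr at 37 C, add CellTiter-Glo, wait 30 min at room temperature, then read luminescence.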

[7] = Cell Viability - LYMP2-020 (AID 986);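 further: cells exposed to compound for 24 h at 37 °C; plate controls were DMSO only for no effect and tetraoctylammonium bromide at 92 µM for full effect; nearly all actives have a fitted effect of over 55% in size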
Procedure, shortened: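 Seed 2500 cells per well and incubate 5 hr at 37 C. Add compounds at a concentration series and incubate 24 hr at 37 C. Add CellTiter-Glo, wait 30 min at RT, read luminescence, and fit a Hill curve for AC50.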

[8] = Cell Viability - LYMP2-022 (AID 987);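 further: 0% = DMSO alone and full effect = tetraoctylammonium bromide at 92 µM; nearly all actives have a fitted effect of over 55% in size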
Procedure, shortened: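 Cells were seeded at 2500 per well, rested 5 hr at 37 C, and treated with titrated compounds for 24 hr at 37 C. Cellular ATP was then quantified by luciferase luminescence, and AC50 values were derived from Hill-modelled concentration-response curves.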

[9] = Cell Viability - LYMP2-024 (AID 988);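 further: plate controls were DMSO only for no effect and 92 µM tetraoctylammonium bromide for full effect; nearly all actives have a fitted effect of over 60% in size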
Procedure, shortened: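 qHTS cytotoxicity, human lymphoblastoid line, complete medium; 24 h cpd treatment, 37 C; CellTiter-Glo ATP luminescence readout; tetraoctylammonium bromide positive control; AC50 via Hill fit.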

[10] = Cell Viability - LYMP2-026 (AID 989);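 further: cells exposed to compound for 24 h at 37 °C; on the % scale 0 is the no-effect control and ±100 the full control effect; nearly all actives have a fitted effect of over 50% in size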
Procedure, shortened: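 Cells are seeded at 2500 per well and held 5 hr at 37 C. Compounds are added in concentration series for 24 hr, then CellTiter-Glo reagent is applied and luminescence read.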

[11] = Cell Viability - LYMP1-002 - Assay at 24 hr (AID 993); further: on the % scale 0 is the no-effect control and ±100 the full control effect
Procedure, shortened: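 Acute toxicity is measured as concentration-dependent loss of cellular ATP in a human lymphoblastoid line (Coriell LYMP1-002) after 24 h treatment in complete medium. ATP is quantified by luciferase luminescence and AC50 derived by Hill modelling.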

[12] = Cell Viability - LYMP1-002 - Assay at 40 hr (AID 994);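 further: 0% = DMSO only and full inhibition = 92 µM tetraoctylammonium bromide; nearly all actives have a fitted effect of over 60% in size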
Procedure, shortened: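 Cells are plated at 2500 per well and rested 5 hr at 37 C. Compounds are added and incubated 40 hr at 37 C. CellTiter-Glo reagent is added for 30 min at room temperature before luminescence is read.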

[13] = Validation of Assay for Modulators of Lamin A Splicing (AID 1459; active means well fitted curve in the direction sought with a large enough effect in the signal ratio; the % refers to the signal ratio;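 further: cells exposed to compound for two days before reading; 0% is about no effect; ratio rise marks activators and ratio drop marks inhibitors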)
Procedure, shortened: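 Splicing correction is reported by an EGFP-containing lamin A minigene in stably transfected S3 HeLa cells, while DsRed2 controls for viability and nonspecific signal. Cells are exposed to compounds for 48 hrs before the GFP over RFP ratio is taken.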

[14] = qHTS Assay for Lipid Storage Modulators (AID 1519; calls by dose curve; on activity change, negative = inhibition: on the % scale 0 is the no-effect control and ±100 the full control effect); settings: Drosophila S3 cells, BODIPY lipid droplet/cell ratio, laser cytometry, cells loaded with oleic acid; for activity change, negative = inhibition: at 57.5 µM (top of the series)
Procedure, shortened: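 Cells seeded at 5,000 per well were treated with compounds over a concentration series and loaded with oleic acid (400 uM, as added). Lipid droplet fluorescence (488 nm excitation, 500-530 nm channel) was read by laser-scanning cytometry and normalized to 20 uM Triacsin C.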

[15] = Counterscreen for APE1 Inhibitors: Fluorescent Dye Displacement Validation Assay (AID 1707);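 further: plate controls were ThO with dsDNA and no compound for no effect and ThO without dsDNA for full effect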
Procedure, shortened: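 Counterscreen flags promiscuous DNA binders: compounds displacing ThO from duplex DNA (abasic THF site, 50 nM) reduce 540 nm emission (480 nm excitation). ThO 250 nM final; Tris-HCl pH 7.5 with NaCl, MgCl2 and Tween-20.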

[16] = biological target: Endonuclease 4 (Escherichia coli (strain K12)) (UniProt P0A6C1); assay: Counterscreen for APE1 Inhibitors: qHTS Validation Assay for Inhibitors of Endonuclease IV (AID 1708); further: on the % scale 0 is the no-effect control and ±100 the full control effect
Procedure, shortened: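 Enzyme (2 nM) + compound, 15 min RT; add 50 nM TAMRA/BHQ-2 THF-site dsDNA; kinetic read ex525/em598, 3 reads/60 s; activity = read 3 − read 1. Buffer Tris pH 7.5, 50 mM NaCl, 2 mM MgCl2, DTT, Tween-20.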

[17] = biological target: Alpha-galactosidase A (Homo sapiens) (UniProt P06280); assay: Counterscreen for Glucocerebrosidase Inhibitors: qHTS Assay for Human alpha-Galactosidase at pH 4.5 (AID 992); further: 0% is about no effect
Alpha-galactosidase A (Homo sapiens), sequence (P06280 whole entry, looked up): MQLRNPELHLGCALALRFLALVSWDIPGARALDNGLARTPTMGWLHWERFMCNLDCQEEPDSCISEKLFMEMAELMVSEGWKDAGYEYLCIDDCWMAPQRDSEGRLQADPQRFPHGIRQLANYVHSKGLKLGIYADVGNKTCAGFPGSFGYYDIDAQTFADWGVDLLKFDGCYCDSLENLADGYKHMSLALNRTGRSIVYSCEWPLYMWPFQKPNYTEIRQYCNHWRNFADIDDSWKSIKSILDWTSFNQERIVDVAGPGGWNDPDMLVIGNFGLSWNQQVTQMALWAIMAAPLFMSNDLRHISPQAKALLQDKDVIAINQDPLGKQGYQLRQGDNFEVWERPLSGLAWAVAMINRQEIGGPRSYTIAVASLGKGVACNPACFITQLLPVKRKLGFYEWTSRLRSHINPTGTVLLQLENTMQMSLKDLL
Procedure, shortened: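 Fluorogenic 1536-well qHTS at pH 4.5 (citrate, Tween-20): 2 nM enzyme, 80 uM 4-MU-alpha-galactoside, 20 min room temperature, NaOH/glycine stop. Titration 0.7 nM to 77 uM, data normalized to no-enzyme and full-activity controls, Hill-fitted AC50.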

[18] = biological target: alpha-glucosidase (Oryza sativa, rice) (UniProt Q653V4); assay: Counterscreen for Glucocerebrosidase Inhibitors: qHTS Assay for Rice alpha-Glucosidase at pH 5.0 (AID 997);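 further: 0% = full activity with enzyme and -100% = basal without enzyme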
Procedure, shortened: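 Endpoint fluorogenic assay at pH 5.0: compounds (0.7 nM to 77 uM) titrated against 4 nM rice enzyme and 400 uM 4-MU-alpha-glucoside for 20 min at room temperature; NaOH/glycine stop, read ex 365/em 440 nm, Hill-fitted AC50.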

[19] = biological target: Alpha-galactosidase (Coffea arabica) (UniProt Q42656); assay: Counterscreen for Glucocerebrosidase Inhibitors: qHTS Assay for Coffee Bean alpha-Galactosidase at pH 5.9 (AID 998);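 further: plate controls were uninhibited enzyme for no effect and no-enzyme basal signal for full effect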
Alpha-galactosidase (Coffea arabica), sequence (Q42656 whole entry, looked up): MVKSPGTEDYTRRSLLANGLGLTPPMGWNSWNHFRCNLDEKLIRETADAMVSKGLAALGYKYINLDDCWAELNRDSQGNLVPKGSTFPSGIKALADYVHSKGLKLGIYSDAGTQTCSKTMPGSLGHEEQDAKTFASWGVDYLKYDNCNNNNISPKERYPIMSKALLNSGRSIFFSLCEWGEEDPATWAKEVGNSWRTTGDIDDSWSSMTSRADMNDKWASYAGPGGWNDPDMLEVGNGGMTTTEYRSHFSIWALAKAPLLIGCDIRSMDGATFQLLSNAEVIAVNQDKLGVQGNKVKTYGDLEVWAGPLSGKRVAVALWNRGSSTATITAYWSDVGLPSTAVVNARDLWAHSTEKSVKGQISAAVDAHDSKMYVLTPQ
Procedure, shortened: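 In 50 mM citric acid pH 5.9 with 0.005% Tween-20, coffee bean enzyme hydrolyses 80 uM 4-MU alpha-D-galactopyranoside over 20 min at RT. Activity is normalized to controls; AC50 comes from Hill-modelled concentration-response data.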

[20] = biological target: DNA repair nuclease/redox regulator APEX1 (Homo sapiens) (UniProt P27695); assay: qHTS Validation Assay for Inhibitors of the Human Apurinic/apyrimidinic Endonuclease 1 (APE1) (AID 1705; further: potency means the concentration at half of the fitted maximal effect;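 on activity change, negative = inhibition: TAMRA fluorescence gain over two minutes as APE1 cuts a quenched THF abasic duplex; on the % scale 0 is the no-effect control and ±100 the full control effect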)
DNA repair nuclease/redox regulator APEX1 (Homo sapiens), sequence (P27695 whole entry, looked up): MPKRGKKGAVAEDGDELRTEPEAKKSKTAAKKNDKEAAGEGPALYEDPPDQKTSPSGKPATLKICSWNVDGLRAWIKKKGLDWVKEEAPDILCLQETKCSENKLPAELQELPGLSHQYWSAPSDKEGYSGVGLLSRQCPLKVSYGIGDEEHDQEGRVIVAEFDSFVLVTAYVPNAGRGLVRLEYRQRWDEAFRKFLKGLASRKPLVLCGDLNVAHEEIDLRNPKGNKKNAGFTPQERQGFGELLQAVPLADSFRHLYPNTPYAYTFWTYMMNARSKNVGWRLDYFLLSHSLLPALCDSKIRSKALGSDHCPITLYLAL
Procedure, shortened: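 Endonuclease activity of human APE1 is followed as dequenching when the enzyme incises a tetrahydrofuran abasic site in a short duplex labelled 5'-TAMRA/3'-BHQ-2 (50 nM final), after 15 min enzyme–compound preincubation at room temperature.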

[21] = measured here: cell count channel max response
[22] = measured here: lipid channel max response

COc1ccc2c(c1OC)C(=O)OC2C1c2cc3c(cc2CCN1C)OCO3 (stereo not drawn)
66.1%: max response [14, 22]
61%: max response [14, 21]
inactive: Potency [1] | Potency [2] | Potency [3] | Potency [4] | Potency [5] | Potency [6] | Potency [7] | Potency [8] | Potency [9] | Potency [10] | Potency [11] | Potency [12] | outcome [13] | activity change, negative = inhibition [14] 1.56% | Potency [15] | Potency [16]

CC(C)NP(=O)(NC(C)C)OP(=O)(NC(C)C)NC(C)C
-4.03%: max response [14, 22]
-5.61%: max response [14, 21]
inactive: outcome [17] | outcome [18] | outcome [19] | outcome [13] | activity change, negative = inhibition [14] 2% | Potency [15] | Potency [16]

Oc1ccc2c3c1O[C@H]1c4oc5ccccc5c4C[C@@]4(O)C(C2)N(CC2CC2)CCC314 (stereo partly drawn)
72%: max response [14, 22]
69%: max response [14, 21]
inactive: outcome [13] | activity change, negative = inhibition [14] 0.729% | Potency [20] | Potency [15] | Potency [16]

CCCN(CCC)C1CCc2cccc(O)c2C1 (stereo not drawn)
-31.4%: max response [14, 21]
-33.3%: max response [14, 22]
inactive: outcome [13] | activity change, negative = inhibition [14] -0.917% | Potency [15] | Potency [16]

CCCN(CCC)CCc1ccc(O)c(O)c1
inactive: outcome [17] | outcome [18] | outcome [19] | outcome [13] | activity change, negative = inhibition [14] -0.321% | Potency [20] | Potency [15] | Potency [16]
-7.51%: max response [14, 21]
-5.97%: max response [14, 22]

CN1CCc2cccc(Cl)c2CC1
inactive: outcome [17] | outcome [18] | outcome [19] | outcome [13] | activity change, negative = inhibition [14] 0.882% | Potency [15] | Potency [16]
-8.1%: max response [14, 22]
-8.27%: max response [14, 21]

CCCN(CCC)[C@@H]1CCc2cccc(O)c2C1
-2.21% and 19.9% and 27.7%: max response [14, 22]
0.992% and 13.8% and 35%: max response [14, 21]
inactive: outcome [17] | outcome [18] | outcome [19] | outcome [13] | activity change, negative = inhibition [14] -3.59% and 3.17% and -3.25% | Potency [15] | Potency [16]

OCc1cnc[nH]1
7.21%: max response [14, 21]
inactive: outcome [17] | outcome [18] | outcome [19] | outcome [13] | activity change, negative = inhibition [14] 1.18% | Potency [20] | Potency [15] | Potency [16]
9.78%: max response [14, 22]

Clc1cc(I)cc(Cl)c1NC1=NCCN1
inactive: outcome [17] | outcome [18] | outcome [19] | outcome [13] | activity change, negative = inhibition [14] 0.0728% | Potency [15]
-25.7%: max response [14, 21]
-24.3%: max response [14, 22]

NCC(O)c1cc(O)c(O)cc1F (stereo not drawn)
-35.5%: max response [14, 21]
inactive: outcome [13] | activity change, negative = inhibition [14] -0.0544% | Potency [15] | Potency [16]
-39.7%: max response [14, 22]
active: Potency [20] 35.5 µM
